This note sets out measurements from PubChem BioAssay (NCATS).

Values joined by “and” are separate entries in the source; they are usually repeats but may differ in a detail not shown here. Identical values can stand only once. Inconclusive results are not listed. A structure can be active in one record and inactive in another. Active and inactive are the calls of the source. Unless noted, the call rests on the fitted dose curve; in most records, active means well fitted curve in the direction sought with a large enough effect; inconclusive means small, poorly fitted or top-dose-only effect, or another doubt; inactive means no such curve, though single readings can be large; an effect the other way counts as inactive or inconclusive.

In assay [1] the target is Cytochrome P450 3A4 (Homo sapiens) (UniProt P08684). The assay can be described thus: qHTS Assay for Activators of Cytochrome P450 3A4 (AID 885). Further: nearly all actives have a fitted effect of over 65% in size. Further: potency means the concentration at half of the fitted maximal effect. The procedure, abridged:
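Human CYP3A4 dealkylates Luciferin-PPXE to luciferin, which luciferase detection converts to light. Substrate was at its KM (25uM), buffer 200mM KPO4, reaction 60 min at RT.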

Assay [2] can be described thus: Confirmation and Secondary Assay for Modulators of Hemoglobin Beta Chain Splicing at IVS2 705 locus (AID 930).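 Further: HeLa cells stably expressing the EGFP-705 splicing reporter; GFP fluorescence per well restored by corrected splicing of the IVS2-705 intron in EGFP; % of control where 0% means no effect.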 The procedure, abridged: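 First, HeLa EGFP-705 cells are seeded at 500/well in Optimem with 2% FCS and left overnight. Next, compound or DMSO is added for 2 days. Finally wells are laser-scanned and total peak GFP intensity scored.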
The nature of assay [3]: qHTS Assay for Lipid Storage Modulators (AID 1519; calls by dose curve). The conditions noted are these: Drosophila S3 cells, BODIPY lipid droplet/cell ratio, laser cytometry, cells loaded with oleic acid; for activity change, negative = inhibition: at 57.5 µM (top of the series). The procedure, abridged: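 Cells seeded at 5,000 per well were treated with compounds over a concentration series and loaded with oleic acid (400 uM, as added). Lipid droplet fluorescence (488 nm excitation, 500-530 nm channel) was read by laser-scanning cytometry and normalized to 20 uM Triacsin C.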
In general terms: qHTS replaces the single test concentration by a dilution series.

Assay [4] has as its target Rap guanine nucleotide exchange factor 3 (Homo sapiens) (UniProt O95398). Kind of assay: Confirmatory qHTS for antagonist of cAMP-regulated guanine nucleotide exchange factor 3 (EPAC1) (AID 1645880).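 Further: plate controls were DMSO only for no effect and full effect of the ATA control for full effect; nearly all actives have a fitted effect of over 55% in size.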 Summed up: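 Released BODIPY-GDP fluoresces less than Rap1-bound BODIPY-GDP; the signal is followed at 480/540 nm at 5-min intervals over 30 min, after 5 min at room temperature. Reactions contain 100 nM EPAC1, 250 nM RAP1B-BODIPY-GDP and 50 uM GDP; results are normalized to ATA and DMSO.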

The target is the same in assay [5]. The assay can be described thus: Confirmatory qHTS for agonist of cAMP-regulated guanine nucleotide exchange factor 3 (EPAC1) (AID 1645881).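 Further: EPAC1 catalysed release of BODIPY-GDP from Rap1B seen as fluorescence loss; 100% = effect of cAMP agonist control; nearly all actives have a fitted effect of over 75% in size.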
Assay [6] deals with Rap guanine nucleotide exchange factor 4 (Homo sapiens) (UniProt Q8WZA2). The assay can be described thus: Confirmatory qHTS for agonist of cAMP-regulated guanine nucleotide exchange factor 4 (EPAC2) (AID 1645884).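 Further: nucleotide exchange releases bodipy-GDP from Rap1 and this lowers its fluorescence; on the % scale 0 is the no-effect control and ±100 the full control effect; nearly all actives have a fitted effect of over 65% in size.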
Assay [7] has the same target. The assay can be described thus: Confirmatory qHTS for antagonist of cAMP-regulated guanine nucleotide exchange factor 4 (EPAC2) (AID 1645885). Further: nearly all actives have a fitted effect of over 25% in size. Further: potency means the concentration at half of the fitted maximal effect.
Assay [8] addresses Cytochrome P450 3A4 (Homo sapiens) (UniProt P08684). The assay can be described thus: qHTS Assay for Inhibitors and Substrates of Cytochrome P450 3A4 (AID 884). Further: nearly all actives have a fitted effect of over 50% in size. Further: potency means the concentration at half of the fitted maximal effect. Summed up: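 Luminescent readout of luciferin produced by CYP3A4 (20 nM) dealkylation of Luciferin-PPXE, 25 uM (its KM). NADPH-driven reaction ran 60 min at RT after 10 min compound preincubation; data scaled to 57 uM ketoconazole as 100% inhibition.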

Assay [9] is described as follows: Confirmation and Secondary Assay for Modulators of Hemoglobin Beta Chain Splicing at IVS2 654 locus (AID 910).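 Further: HeLa cells stably carrying EGFP split by mutant beta-globin IVS2-654 intron; % of control where 0% means no effect.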 Summed up:
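HeLa cells stably expressing EGFP interrupted by β-globin IVS2-654 intron, seeded overnight in Opti-MEM/2% FCS, then treated 2 days at 37 °C. Restored splicing read as total peak GFP intensity per well by laser scanning cytometry (488 nm excitation, 500–520 nm emission); 500 nM antisense PNA as control.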

Assay [10] concerns the target Ubiquitin carboxyl-terminal hydrolase 1 (Homo sapiens) (UniProt O94782). The assay can be described thus: Inhibitors of USP1/UAF1: Pilot qHTS (AID 504865). Further: nearly all actives have a fitted effect of over 35% in size. Further: potency means the concentration at half of the fitted maximal effect. Summed up: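 In 50mM HEPES pH 7.8 containing 0.5mM EDTA, 1mM TCEP, 0.1 mg/ml BSA and 0.01% Tween-20, 1nM USP1/UAF1 is exposed to compound for 15 min, then Ub-Rho (150nM final) is added and fluorescence is read over time.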

Assay [11] can be described thus: AP1 Signaling Pathway (AID 357; active means well fitted curve in either direction with a large enough effect, not every such curve was filed as active;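 further: ME-180 reporter cells stimulated with EGF at its EC50 level; on the % scale 0 is the no-effect control and ±100 the full control effect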). The following applies: ME-180 AP-1-bla reporter, EGF-induced, beta-lactamase ratio, 5 h; at 7.69 µM (top of the series) unless noted. The procedure, abridged:
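In this screen, ME-180 cells in Opti-MEM with 0.5% dialyzed FBS received EC50 EGF and compound titrations for 5 h. AP-1 reporter beta-lactamase was detected via CCF4 ratio, giving AC50 for positive and negative modulators.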

Assay [12] is described as follows: NFAT Signaling Pathway (AID 444; active means well fitted curve in either direction with a large enough effect, not every such curve was filed as active;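 further: carbachol stimulus at about its EC50 of 1 µM final; on the % scale 0 is the no-effect control and ±100 the full control effect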). The conditions noted are these: Jurkat NFAT-bla M1, carbachol, beta-lactamase ratio, 5 h; at 7.69 µM (top of the series) unless noted. The procedure, abridged: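 Jurkat cells with NFAT-driven β-lactamase reporter and co-expressed M1 receptor, stimulated with carbachol (final 1 uM, ~EC50), compound titration, 5 h at 37 °C. CCF4 loaded 1 h at RT; 460/530 nm ratio gave %activity and AC50.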

Assay [13] in a line: Stat Signaling Pathway (AID 446; active means well fitted curve in either direction with a large enough effect, not every such curve was filed as active;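 further: ME-180 cervical cancer cells given 40 pM IL-6 alongside compound; SIE-controlled beta-lactamase reporter measured as 460/530 nm FRET emission ratio; on the % scale 0 is the no-effect control and ±100 the full control effect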). The following applies: ME-180 (cervical carcinoma) SIE beta-lactamase reporter, IL-6 stimulated, 5 h; at 7.69 µM (top of the series) unless noted. Summed up:
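Normalization used AC90 stimulation (300 pM IL-6) and AC90 inhibition (125 nM pan-JAK inhibitor at 40 pM IL-6). The underlying signal is SIE-driven beta-lactamase in ME-180 cells after 5 h IL-6 exposure with compound.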

The target in assay [14] is Glucocorticoid receptor (Homo sapiens) (UniProt P04150). The assay can be described thus: GR-GFP Redistribution (AID 450;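 active means compounds whose dose series gives a full or clear partial fitted curve of increased nuclear translocation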; further: potency means the concentration at half of the fitted maximal effect). The following applies: U2OS GR-GFP nuclear translocation, laser cytometry, 2 h.
Assay [15] has the same target. The assay can be described thus: GR-EFC Redistribution (AID 451; calls by dose curve; further: potency means the concentration at half of the fitted maximal effect). The following applies: CHO-K1 GR-EFC translocation, beta-gal luminescence, 2 h. Summed up: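 CHO-K1 cells expressing nuclear EA and GR-ED fragments of b-gal; compounds titrated up to 46 uM final, 2 h at 37 C. GR nuclear translocation read as complemented b-gal luminescence after 1 h RT detection.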

For assay [16], the target named is Mitogen-activated protein kinase 10 (Mus musculus) (UniProt Q61831). The assay can be described thus: JNK3 AlphaScreen Assay (AID 530; active means well fitted curve in either direction with a large enough effect, not every such curve was filed as active;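 further: kinase came from lysate of stimulated human HepG2 cells; signal reports phosphorylation of biotinylated GST-cJun 1-79 at Ser73 with 10 µM ATP; on the % scale 0 is the no-effect control and ±100 the full control effect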). Summed up: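 HepG2 lysate (IL-1b/TNFa pre-activated) + biotin-GST-cJun 1-79 + anti-pSer73 cJun; cpd titration, 15 min RT; ATP 10 uM start; Tris pH 7.6, MgCl2, DTT, vanadate; beads in EDTA buffer; AlphaScreen.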
In general terms: Bead proximity is the source of the signal in Alpha formats.

Where [17] appears, read: measured here: cell count channel max response.
[18] abbreviates: measured here: lipid channel max response.

Chain of Rap guanine nucleotide exchange factor 3 (Homo sapiens) (O95398 whole entry, looked up): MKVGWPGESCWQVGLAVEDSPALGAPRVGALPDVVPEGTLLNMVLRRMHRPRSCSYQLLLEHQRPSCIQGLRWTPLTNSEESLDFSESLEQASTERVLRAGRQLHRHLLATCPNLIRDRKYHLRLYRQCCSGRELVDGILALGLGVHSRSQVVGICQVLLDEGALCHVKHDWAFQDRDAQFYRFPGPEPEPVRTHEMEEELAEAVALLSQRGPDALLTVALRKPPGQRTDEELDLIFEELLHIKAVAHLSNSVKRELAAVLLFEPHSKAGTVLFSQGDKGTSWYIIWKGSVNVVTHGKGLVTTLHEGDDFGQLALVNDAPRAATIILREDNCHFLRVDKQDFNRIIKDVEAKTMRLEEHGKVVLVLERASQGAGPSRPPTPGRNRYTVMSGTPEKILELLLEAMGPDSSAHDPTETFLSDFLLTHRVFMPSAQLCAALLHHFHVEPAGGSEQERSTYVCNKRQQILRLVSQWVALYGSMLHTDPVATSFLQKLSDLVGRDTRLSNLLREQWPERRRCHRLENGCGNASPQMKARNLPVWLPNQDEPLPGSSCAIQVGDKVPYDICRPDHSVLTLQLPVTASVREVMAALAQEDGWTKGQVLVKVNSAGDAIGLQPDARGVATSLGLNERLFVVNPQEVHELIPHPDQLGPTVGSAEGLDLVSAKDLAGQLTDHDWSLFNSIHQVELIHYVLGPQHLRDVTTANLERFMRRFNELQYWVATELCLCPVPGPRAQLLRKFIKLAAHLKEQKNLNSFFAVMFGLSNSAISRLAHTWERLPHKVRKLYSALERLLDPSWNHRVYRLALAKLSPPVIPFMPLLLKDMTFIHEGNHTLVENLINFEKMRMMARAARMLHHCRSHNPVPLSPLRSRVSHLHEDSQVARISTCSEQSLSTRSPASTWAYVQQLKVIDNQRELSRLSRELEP
Chain of Rap guanine nucleotide exchange factor 4 (Homo sapiens) (Q8WZA2 whole entry, looked up): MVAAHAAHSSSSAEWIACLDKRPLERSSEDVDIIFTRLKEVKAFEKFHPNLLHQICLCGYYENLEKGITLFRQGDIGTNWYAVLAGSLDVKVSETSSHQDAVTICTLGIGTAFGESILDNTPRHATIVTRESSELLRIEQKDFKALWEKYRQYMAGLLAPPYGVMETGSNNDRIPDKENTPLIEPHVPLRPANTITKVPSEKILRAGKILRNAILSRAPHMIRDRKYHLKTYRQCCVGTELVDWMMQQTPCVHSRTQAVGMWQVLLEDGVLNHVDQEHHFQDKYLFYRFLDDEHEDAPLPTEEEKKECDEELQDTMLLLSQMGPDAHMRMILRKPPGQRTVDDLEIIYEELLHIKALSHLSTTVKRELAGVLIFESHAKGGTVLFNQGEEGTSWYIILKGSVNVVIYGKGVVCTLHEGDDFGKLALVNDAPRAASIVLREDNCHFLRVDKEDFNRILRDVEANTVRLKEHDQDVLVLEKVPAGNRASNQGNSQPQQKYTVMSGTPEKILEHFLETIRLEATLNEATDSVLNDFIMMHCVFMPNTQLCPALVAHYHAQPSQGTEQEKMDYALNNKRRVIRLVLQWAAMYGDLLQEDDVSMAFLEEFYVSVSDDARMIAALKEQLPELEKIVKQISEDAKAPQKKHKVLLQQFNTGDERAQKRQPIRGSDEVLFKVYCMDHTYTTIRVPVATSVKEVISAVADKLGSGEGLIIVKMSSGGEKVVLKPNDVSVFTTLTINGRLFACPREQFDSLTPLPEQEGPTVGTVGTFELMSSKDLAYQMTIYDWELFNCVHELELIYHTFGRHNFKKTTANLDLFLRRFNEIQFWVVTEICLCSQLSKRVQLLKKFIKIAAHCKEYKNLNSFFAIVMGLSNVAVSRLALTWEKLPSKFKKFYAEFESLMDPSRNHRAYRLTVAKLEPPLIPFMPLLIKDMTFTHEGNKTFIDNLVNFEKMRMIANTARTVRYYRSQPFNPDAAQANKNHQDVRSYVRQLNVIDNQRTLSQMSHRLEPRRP
Chain of Cytochrome P450 3A4 (Homo sapiens) (P08684 whole entry, looked up): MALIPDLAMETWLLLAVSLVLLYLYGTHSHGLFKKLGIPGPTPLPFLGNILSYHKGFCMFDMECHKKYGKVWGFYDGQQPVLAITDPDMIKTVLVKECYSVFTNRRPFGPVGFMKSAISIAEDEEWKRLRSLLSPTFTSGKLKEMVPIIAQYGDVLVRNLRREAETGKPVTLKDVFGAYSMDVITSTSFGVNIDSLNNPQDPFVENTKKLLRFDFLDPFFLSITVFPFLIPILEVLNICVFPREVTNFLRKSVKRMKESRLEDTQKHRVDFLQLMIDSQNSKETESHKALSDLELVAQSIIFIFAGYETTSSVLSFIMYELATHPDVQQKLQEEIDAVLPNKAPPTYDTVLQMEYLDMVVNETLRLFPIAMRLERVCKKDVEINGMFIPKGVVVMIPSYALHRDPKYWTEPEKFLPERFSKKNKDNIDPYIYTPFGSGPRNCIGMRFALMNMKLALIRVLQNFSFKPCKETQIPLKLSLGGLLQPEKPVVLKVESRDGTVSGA
Chain of Glucocorticoid receptor (Homo sapiens) (P04150 whole entry, looked up, the tested form may be a part): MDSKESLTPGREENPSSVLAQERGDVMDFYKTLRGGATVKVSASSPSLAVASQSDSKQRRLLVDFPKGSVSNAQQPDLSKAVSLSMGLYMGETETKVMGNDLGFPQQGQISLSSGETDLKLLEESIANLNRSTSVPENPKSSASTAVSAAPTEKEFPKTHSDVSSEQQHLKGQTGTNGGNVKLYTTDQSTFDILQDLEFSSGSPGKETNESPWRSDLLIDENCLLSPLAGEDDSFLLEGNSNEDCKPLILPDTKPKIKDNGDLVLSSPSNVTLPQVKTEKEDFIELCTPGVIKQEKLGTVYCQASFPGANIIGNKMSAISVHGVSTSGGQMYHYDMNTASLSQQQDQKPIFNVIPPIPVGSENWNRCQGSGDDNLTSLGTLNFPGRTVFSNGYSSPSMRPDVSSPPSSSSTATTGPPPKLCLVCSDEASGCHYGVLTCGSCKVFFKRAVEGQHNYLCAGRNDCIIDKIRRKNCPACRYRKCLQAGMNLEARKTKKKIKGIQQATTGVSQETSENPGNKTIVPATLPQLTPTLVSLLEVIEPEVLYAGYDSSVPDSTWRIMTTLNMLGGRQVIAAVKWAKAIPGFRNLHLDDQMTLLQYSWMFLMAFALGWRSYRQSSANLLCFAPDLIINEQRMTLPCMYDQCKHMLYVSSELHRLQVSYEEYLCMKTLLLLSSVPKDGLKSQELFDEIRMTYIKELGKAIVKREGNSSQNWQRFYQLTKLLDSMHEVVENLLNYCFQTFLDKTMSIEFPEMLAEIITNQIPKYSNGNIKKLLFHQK
Chain of Ubiquitin carboxyl-terminal hydrolase 1 (Homo sapiens) (O94782 whole entry, looked up): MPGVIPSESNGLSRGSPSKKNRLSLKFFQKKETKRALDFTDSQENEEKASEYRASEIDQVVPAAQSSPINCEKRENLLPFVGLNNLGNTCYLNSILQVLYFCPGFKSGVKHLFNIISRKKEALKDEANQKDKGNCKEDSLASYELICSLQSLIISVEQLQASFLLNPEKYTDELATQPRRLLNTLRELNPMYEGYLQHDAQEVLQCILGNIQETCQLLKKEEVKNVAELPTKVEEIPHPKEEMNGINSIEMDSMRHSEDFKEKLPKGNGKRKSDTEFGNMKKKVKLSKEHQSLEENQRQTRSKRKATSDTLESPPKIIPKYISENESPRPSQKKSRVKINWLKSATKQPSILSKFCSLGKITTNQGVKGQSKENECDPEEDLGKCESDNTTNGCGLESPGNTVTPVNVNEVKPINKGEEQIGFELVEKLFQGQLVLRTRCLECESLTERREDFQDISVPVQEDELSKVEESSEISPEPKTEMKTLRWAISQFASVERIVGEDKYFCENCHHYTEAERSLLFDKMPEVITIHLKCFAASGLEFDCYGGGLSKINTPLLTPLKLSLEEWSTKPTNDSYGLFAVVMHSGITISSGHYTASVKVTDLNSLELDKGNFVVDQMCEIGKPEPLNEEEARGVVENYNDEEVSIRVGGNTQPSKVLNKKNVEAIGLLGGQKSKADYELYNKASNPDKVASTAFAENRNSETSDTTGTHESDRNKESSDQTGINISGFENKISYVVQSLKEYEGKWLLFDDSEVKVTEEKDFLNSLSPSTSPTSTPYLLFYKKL

Turning to `COc1cc(-c2coc3cc(OCc4ccccc4)c(OC)c(O)c3c2=O)cc(O)c1OC`, the Potency entry in assay [1], in assay [4], in assay [5], in [6] and in assay [7] was “inactive” each time. For the same compound, in assay [2], the compound was classed as inactive. Moreover, the activity change, negative = inhibition in assay [3] is -4.72% (inactive). Besides, the max response was -3.67% in assay [3] (setting [17]) and -4.66% in assay [3] (setting [18]).
For `C=CC(C1=CC(=O)C(OC)=CC1=O)c1ccccc1` (stereo unspecified), the values for the Potency in [8], in assay [10] and in assay [7] were 20 µM (active), 56.2 µM (active) and 31.2 µM (active), respectively. For the same compound, the Potency result in [1], in assay [9], in assay [5] and in [6] was “inactive” each time. In [2], the compound was classed as inactive. Also, the activity change, negative = inhibition in assay [3] is -14.6% (inactive). Besides, the max response is -0.41% in assay [3] (setting [17]) and -12.3% in [3] (setting [18]).
In the case of `COC(=O)c1c(OC)cc2c(c1C)Oc1c(Cl)c(OC(C)=O)c(Cl)c(C)c1C(=O)O2`, the values for the Potency in assay [8] and in [7] were 15.8 µM (active) and 11.1 µM (active), respectively. For the same compound, the Potency result in assay [1], in assay [9], in [4], in assay [5] and in [6] was “inactive” throughout. Besides, in assay [2], the compound was classed as inactive. Besides, in assay [3], the activity change, negative = inhibition was 5.48% (inactive). Further, the max response came to 2.97% in assay [3] (setting [17]) and 13% in assay [3] (setting [18]).
`CC(=O)OC1CCC23CC1(C)CCC2C(C)(C)CC3OC(C)=O` (stereo unspecified): the Potency entry in assay [1], in [9], in [4], in [5] and in [6] was “inactive” each time. Also, the result in [2] was inactive. In addition, the activity change, negative = inhibition in [3] is 2.71% (inactive). For the same compound, the figures for the max response in assay [3] (setting [17]) and in [3] (setting [18]) were 3.38% and 6.37%, respectively. Also, the Potency in [7] is 39.3 µM (active).
Regarding `COc1ccc(C(=O)O)c(O)c1OC`, the Potency result in assay [8], in [9], in assay [10], in assay [4], in assay [5] and in [6] was “inactive” each time. In addition, the Potency result in assay [7] was “inactive”. Also, the compound was classed as inactive in assay [2]. For the same compound, the activity change, negative = inhibition in assay [3] was 7.29% (inactive). The max response in [3] (setting [17]) was 8.57%; in assay [3] (setting [18]), 18.5%.
On to `CN(Cc1ccco1)c1nc(-c2ccccc2Cl)nc2ccccc12`, for which the activity change, negative = inhibition in [11] was 16.9% (inactive); in [12], -23.4% (inactive); in assay [3], 11.9% (inactive). Besides, in assay [13], the activity, negative = inhibition was 21.7% (inactive). The Potency in assay [14] and in assay [15] was > 46 µM (inactive) in each case. The Potency entry in [16], in [9], in [4], in assay [5] and in assay [6] was “inactive” in each case. Also, in [2], the outcome was inactive. The max response in assay [3] (setting [17]) is 14.1%; in assay [3] (setting [18]), 24.3%.
Consider `CC(=O)OC1CC[C@]2(C)C(CC(OC(C)=O)[C@@]3(C)C4=CC(=O)OC(c5ccoc5)[C@]4(C)CCC23)C1(C)C` (stereo partly specified), for which the Potency result in assay [8] is “inactive and 2.51 µM (active)”; in [1] it was 6.31 µM (active) and inactive. Besides, the Potency result in assay [9], in [4], in assay [5] and in assay [6] was “inactive” throughout. Also, the compound was called inactive in assay [2]. Also, the activity change, negative = inhibition in assay [3] is -24.5% (inactive) and -12.6% (inactive) and 0.61% (inactive). The max response in assay [3] (setting [17]) is 6.99% and 9.73% and 16%; in assay [3] (setting [18]) it was -14.8% and -4.52% and 18.3%.
